Data reported in the supplement of paper PMC12632987.

Target: GABARAPL2, P60520
Assay: median log2 fold change of GCK-ALFA target abundance (FLAG IP / Myc IP barcode read proportion) (log2 ratio); each designed protein is fused to an ALFA-tag nanobody in HEK293 cells to bring the named protein to FLAG-tagged glucokinase (GCK); Myc marks an untargeted standard; higher = target protein stabilised (more abundant)
Conditions: target protein: 3xFLAG-MCP-GCK-ALFA reporter; HEK293 landing pad (RPLP)
How it was run: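 An ALFA-nanobody-fused binder library was recombined into HEK293 landing-pad cells and induced with 2 μg mL^−1 doxycycline. Cells were transfected with a plasmid expressing a FLAG-tagged target and a Myc-tagged standard. After 48 h, lysates underwent anti-FLAG and anti-Myc immunoprecipitation, and circular RNA barcodes were reverse transcribed, amplified and sequenced. Target abundance is the per-binder median log2 ratio of FLAG to Myc barcode read proportions. Barcodes needed ≥10^−7 proportion in both replicates, binders ≥3 barcodes per replicate, and a 10^−6 pseudocount was added; the two replicates were pooled.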

Sequence of GABARAPL2, P60520 (P60520 whole entry, the tested form may be a part): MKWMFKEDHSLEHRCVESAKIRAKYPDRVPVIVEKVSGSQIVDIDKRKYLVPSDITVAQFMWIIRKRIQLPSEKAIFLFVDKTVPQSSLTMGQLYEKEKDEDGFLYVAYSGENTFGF

Binder | median log2 fold change
GBRAPL2_175_7340 (protein) SAYEALLKEIIKLLLELSEKANDEVSDLLDAAAAVLETDGLAAAGRAAALVAEASKEAADNPQLQAALAKLAAALKALAAGAAPEEVEKLLKEAKAITKK | 0.217
GBRAPL2_175_7341 (protein) AAYEKLLKEIIELLDELAEKADDEVSDLLEAAAAVLETDGLAGAGRAAKLVAEAAKEAADNPKLQAALKEVAAALKAIADGAAPEEVEKLLKKAKAILKE | 0.142
GBRAPL2_43_7342 (protein) MTEIEKKAIEEAREALEEKLDLDGVKEYEEEVEIRKEGDRTIAIVKATSKETGKEYYAVAVYDKNGELLVVVVSSDLERALKAAEDLIELGERDTYVLLP | 0.125
GBRAPL2_53_7343 (protein) MIEVDIAHPDKEVMAAAVEAVFDILERAGVEARVTVTKEDGTVVELEGPLEEVRAQAVALAKATEVLVRIELPDEAEEVVEEIEDEALAKGATVSVERIP | 0.199
GBRAPL2_53_7344 (protein) MIEVDIAHPDKEVMAKAVEAVFDILEEAGVEAEVEVTKEDGTVERLRGPLEEVREKAVKLAKETEVLVTIRLPDSAEEVVEKIEDEALKHGATVSVKRLE | 0.23
GBRAPL2_53_7345 (protein) MIVVDVAHPDKEVMAEAVEAIFDILEENGVEAKVTVTLEDGTVVELEGPLDEVRKKAVELAKKSEVLVEIELPDSAEETVEKLEDVALEKGATVSVERIP | 0.0792
GBRAPL2_53_7346 (protein) MKKVDIAHPDKEKLAKTLEEIFKILEENGVKAKVTVTTEDGNVIVLEGDLEEIREKTVKLAKETEVLVEIELPDDAEETVEKIIDVALKNGATVSVDGLE | 0.2
GBRAPL2_53_7347 (protein) MIEIDIAHPDKEVMAETLEEIFDVLKKAGVEAKVTVTTENGEVIVLEGDLDEIKEKVVELAKKTNILVTIELPEDAEEVVEEIIDIALEKGAAVSVDGLE | -0.185
GBRAPL2_53_7348 (protein) MYVVEIAHPDRDVLAAAIEAVFDLIEEAGVEAEVTVTLEDGTVIKLEGPISEVKERAVALAKETDVLVEIKLPDEAEEVVEELEDIALEKGATVSVEKLE | 0.152
GBRAPL2_53_7349 (protein) MYEVEIAHPDKEVLAAAIEAIFDKIEEAGVEAEVEVTLEDGTVIKLEGPIEEQKEEAVALAKETDVLVTIKLPDEAEELVEELEDIALEKGATVSVEKLE | 0.0915
GBRAPL2_53_7350 (protein) MYVIEIAHPDKETLAKAIEAIFDKLIEAGVEAKITVTLEDGTVIKLEGSLEEQKKKAVALAKETNVLVEIELPDSAKEVVEELEDIALKEGATVSVEKLE | 0.177
GBRAPL2_53_7351 (protein) MYRVLIGHPDKEVMVKALEKVFEILEEAGVEAKVKVTKEDGTVIELEGPIKEIKEETLKLAKEQPILVEIELPDEAEEVVEKIVDAALEAGATVSVEKVE | 0.157
GBRAPL2_53_7353 (protein) MIEVDIAHPDPEVMARALEKIFDIIKEAGQKVTVTVTTEDGTVITLTGDIDTIRAETVALAKQQPILVRIELEEEDEEVAEKVVDAALEEGATVSVERVE | 0.275
GBRAPL2_53_7354 (protein) MIAIEIGHPNKEVMVEALKKVFEIIKKAGEKVEVEVTLEDGTVIKLEGSVEEIEEKVLELAKKQPILVTIYLPEKNEELVEEIEDAALEAGATVSVEELP | 0.166
GBRAPL2_53_7355 (protein) MVEIDIGHPDKEVMVKALEEVFDLIEKAGAEVEVIVTKEDGTVIKLTGSVEEIREKVIALAREQPILVTILLKEKNEKLVEEMVDAALKAGATVSVEELP | 0.379
GBRAPL2_53_7356 (protein) MLELEIAHPDKEIMAKAVEEIFNLLKEENVEAEVTVTTENGEVIKLTGDIEEIKKKVVELAKKQPILVSIKLPDSAEEVVEKMEDIALELGATVSVSRLE | 0.229
